In all, about 2,100 compounds went through this assay and about 1,100 (52%) were called active. Another 27% or so got no clear call; they are omitted. So high a share suggests a set chosen from earlier hits. The list shows a part of the results. Values without a mark were called inactive. The call rests on the fitted dose curve; in most records, active means well fitted inhibition curve with a large enough effect; inconclusive means small, poorly fitted or top-dose-only effect; inactive means no such curve, though single readings can be large or run the other way.
Potency means the concentration at half of the fitted maximal effect.

Chain of DNA dC->dU-editing enzyme APOBEC-3G (Homo sapiens) (Q9HC16 whole entry, looked up): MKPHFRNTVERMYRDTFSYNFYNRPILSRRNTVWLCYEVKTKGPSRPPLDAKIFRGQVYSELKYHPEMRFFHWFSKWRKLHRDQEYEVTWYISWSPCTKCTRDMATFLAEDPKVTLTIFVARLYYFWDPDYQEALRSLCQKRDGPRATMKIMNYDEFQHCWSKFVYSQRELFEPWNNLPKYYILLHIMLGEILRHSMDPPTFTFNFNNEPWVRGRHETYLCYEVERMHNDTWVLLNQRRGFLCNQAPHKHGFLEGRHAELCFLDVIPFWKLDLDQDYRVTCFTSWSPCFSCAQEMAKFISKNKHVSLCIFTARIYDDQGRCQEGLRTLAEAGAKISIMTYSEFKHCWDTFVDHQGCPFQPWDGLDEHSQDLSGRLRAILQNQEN

In the experiment the target is DNA dC->dU-editing enzyme APOBEC-3G (Homo sapiens) (UniProt Q9HC16). Nature of the experiment: qHTS for inhibitors of Vif-A3G interactions: Cherry picks counterscreen.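 Further: hits raise yellow fluorescence by blocking Vif-driven A3G-eYFP degradation; nearly all actives have a fitted effect of over 70% in size.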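 On max response: max response given as percent of control signal.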 As to conditions: HeLa A3G-eYFP + Vif (tagged APOBEC3G with the HIV-1 protein that degrades it), eYFP fluorescence, 24 h. The essentials:
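Readout is eYFP fluorescence (488 nm excitation, 500-530 nm emission) measured on Acumen Explorer after 24 h compound exposure, several concentrations, at 37 deg C. Cells: HeLa stably co-expressing Vif and C-terminally eYFP-tagged A3G; MG132 positive control.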
On to `COc1cc(C(=O)Nc2nnc(Cc3ccccc3)s2)cc(OC)c1OC`, for which the Potency was 12.5 µM (active).
Still for that read-out and setting: as for `COC(=O)c1cc(C(=O)N2CCN(c3ccccc3OC)CC2)cc([N+](=O)[O-])c1`, the figure is 1.12 µM (active).
Consider `COc1ccc(OC)c(NC(=O)Cn2cnc3onc(-c4ccc(Cl)cc4)c3c2=O)c1`, for which the max response was 9.98%.
For `C/C(=N/NC(N)=S)c1ccc(Br)s1`, the max response is 13.4%.
As to `Cc1cc(-n2c(SCC(=O)Nc3ccc(Br)cc3)nc3n[nH]c(C)c3c2=N)ccc1Cl`, the max response is -13.3%.
Take `Cc1ccc(NC(=S)NC(=O)c2ccc(F)cc2)cc1S(=O)(=O)Nc1cccc(Cl)c1`: the max response is -21.2%.
On the same count and under the same terms, as for `C/C(=N\NC(=S)NCc1ccccc1)c1cccs1`, the figure is -28.6%.
For the compound `COCCNC(=S)N/N=C(\C)c1ccccc1O`, the max response was 6.88%.
On to `COc1ccc2nc(SCC(=O)N3CC(=O)Nc4ccccc43)c(C#N)cc2c1`, for which the Potency was 18.4 µM (active).
For `CN1/C(=C\C=C2/SC(=S)NC2=O)C(C)(C)c2ccccc21`, the Potency was 3.53 µM (active).
`CSc1ccccc1NC(=O)COC(=O)/C=C/c1ccco1`: the max response was -23.9%.
Regarding `O=C(Cn1cnc2c(cnn2-c2ccc(F)cc2)c1=O)NCc1ccco1`, the Potency is 17.7 µM (active).
The same measure, in the same setting: the value for `CCN(C)c1ccc(/C=N\n2nnnc2N)cc1` was 5.59 µM (active).
Still for that read-out and setting: the value for `COc1cc(/C=C(\C#N)c2nc3ccccc3[nH]2)ccc1O` was 2.31 µM (active); that for `COc1cc(OC)c(OC)cc1/C=C1\Oc2cc(OCC(=O)N3Cc4ccccc4C[C@H]3C(=O)O)ccc2C1=O` was 2.06 µM (active).
In the case of `Cc1sc2ncn(CC(=O)NCc3ccccc3)c(=O)c2c1C`, the max response was -26.2%.
Same read-out and setting: as for `O=C(N/N=C/c1sc(=O)n(Cc2ccc(Br)cc2)c1Cl)c1ccco1`, the figure is -16.3%.
For the compound `COc1cc(C(=O)c2ccc3c(c2)OCO3)cc(OC)c1OC`, the Potency is 5.59 µM (active).
For `COc1ccc(OC)c(-c2cc(-c3cccnc3)nc(N)c2C#N)c1`, the Potency is 5.59 µM (active).
On the same count and under the same terms, the value for `CS(=O)(=O)Nc1ccc(C2=NN(S(=O)(=O)c3ccccc3)C(c3cccs3)C2)cc1` (configuration not stated) was 20.6 µM (active); that for `COc1cc2c3nnc(-c4ccc(F)cc4)c-3cn(Cc3ccc(C)cc3)c2cc1OC` was 9.94 µM (active).
With `OCC[n+]1ccc(/C=C/c2c[nH]c3ccccc23)cc1`, the Potency was 18.4 µM (active).
Same read-out and setting: the value for `CCOC(=O)N1CCN(C(=O)c2[nH]c(C(F)(F)F)nc2-c2ccccc2)CC1` was 15.8 µM (active).
For `Cc1oc(C)c2c(=O)ccc3c(c12)OC(N)=C(C#N)C3c1ccc(F)cc1` (configuration not stated), the max response is 44.8%.
Take `CCN(CC)c1ccc(/C=C2\SC(N)=NC2=O)cc1`: the Potency is 7.9 µM (active).
On the same count and under the same terms, the value for `Cc1ccc(/C(C#N)=C\c2ccc(N3CCOCC3)o2)cc1` was 17.7 µM (active); that for `COc1ccc2nccc(/C=C/c3ccc(N(C)C)cc3)c2c1` was 18.4 µM (active).
`COc1ccc(-c2ccnc(-c3ccc(O)cc3)n2)cc1`: the Potency is 1.58 µM (active).
Same read-out and setting: as for `N#CC1=C2SCC(O)(c3ccccc3)N2C(=O)CC1c1ccccc1` (configuration not stated), the figure is 5.59 µM (active); as for `Cc1ccc(NC(=O)c2ccc(NCC3CCCO3)c([N+](=O)[O-])c2)cc1Cl` (configuration not stated), 20.6 µM (active).
As to `COc1cc(C2C3=C(COC3=O)Oc3cc4c(cc32)OCO4)ccc1OC(C)=O` (configuration not stated), the Potency was 1.77 µM (active).
The same measure, in the same setting: the value for `CCN(CC)CCCNc1ccc2ncn3c4ccc(O)cc4c(=O)c1c23` was 23.1 µM (active).
With `CCOc1cc(C)nc(NCc2ccccc2)n1`, the max response is -21.7%.
In the case of `Cc1ccc(C(=O)CSc2nc(-c3ccccc3)ccc2C#N)cc1`, the Potency was 10.3 µM (active).
For the compound `Cc1noc(C)c1COc1cccc(C(=O)OC(C)C(=O)Nc2ccc3c(c2)OCO3)c1` (configuration not stated), the Potency is 3.53 µM (active).
Still for that read-out and setting: the value for `CC(=O)N/N=C/c1cc(C(C)(C)C)cc(/C=N/NC(C)=O)c1O` was 20.6 µM (active).
Consider `C(=Cc1c[nH]c2ccccc12)c1ccc2ccccc2n1`, for which the Potency was 20.6 µM (active).
Still for that read-out and setting: as for `O=C(NNc1ncc(C(F)(F)F)cc1Cl)c1c(Cl)cccc1Cl`, the figure is 14 µM (active).
As to `CCOC1=C2CN(S(=O)(=O)c3ccc(C)cc3)[C@H](c3cccc4ccccc34)C[C@H]2C(C#N)(C#N)C(C#N)(C#N)C1`, the max response is -20.1%.
On the same count and under the same terms, the value for `C=C(C)CNC(=S)NNC(=O)c1ccco1` was 8.06%; that for `COc1cc(/C=N/Nc2cc(C)nc(NS(=O)(=O)c3ccccc3)n2)ccc1O` was -5.07%.
Regarding `COc1cc2c(cc1OC)CN(C(=O)c1cc(=O)c3ccccc3o1)CC2`, the Potency is 15.8 µM (active).
On to `COc1cc2ccccc2cc1C(=O)N/N=C/c1cccs1`, for which the Potency was 1.77 µM (active).
Still for that read-out and setting: as for `COc1ccc(NC(=O)c2ccc3c(c2)c(C)c(C)n3Cc2ccc(F)cc2)cc1`, the figure is 5.17 µM (active); as for `COc1ccc(NS(=O)(=O)c2cc([N+](=O)[O-])ccc2N/N=C/c2c(C)[nH]c3ccccc23)cc1`, 18.4 µM (active).
Regarding `CC1=CN2C(=N)/C(=C/c3ccc([N+](=O)[O-])o3)C(=O)N=C2S1`, the Potency was 17.7 µM (active).
For `C/C(=N\NC(N)=S)C12CC3CC(CC(C3)C1)C2`, the max response was 27.9%.
`CCN(CC)C(=O)CSC(Nc1cccc(F)c1)=C(C#N)C#N`: the Potency was 13 µM (active).
Consider `Cc1coc(NC(=O)CSc2nc(-c3ccncc3)cc(C(F)(F)F)c2C#N)n1`, for which the Potency is 16.4 µM (active).
As to `CCC1CCCCN1CCCNC(=O)c1ccc2c(c1)N(Cc1ccccc1F)C(=O)c1ccccc1S2(=O)=O` (configuration not stated), the Potency was 4.61 µM (active).
Consider `CCCCCCN1C[C@H](O)[C@@H](n2cc(COC(=O)c3ccccc3)nn2)C[C@@H]1c1ccc(C)cc1`, for which the max response is 4.43%.
Take `N#Cc1ccc(-c2cccnc2)nc1SCC(=O)c1ccccc1`: the Potency is 2.91 µM (active).
On the same count and under the same terms, as for `O=C(CSc1ccccc1)Nc1nc2ccccc2[nH]1`, the figure is 9.94 µM (active).
Consider `COc1ccc(-c2c(C#N)c(N)nc(Sc3ccc(Cl)cc3)c2C#N)cc1`, for which the max response was -11.5%.
For the compound `O=c1[nH]ncc2c3ccccc3n(Cc3cccc(Cl)c3)c12`, the Potency is 18.4 µM (active).
Still for that read-out and setting: the value for `COc1ccc(CN(C(C)=O)c2cccc(C)c2C)cc1` was 17.7 µM (active); that for `Oc1sc(C=Nc2ccccc2)c2ccccc12` was 18.4 µM (active).
As for `Cc1ccc2c(c1)C=CC(C#N)N2C(=O)c1ccccc1` (configuration not stated), the Potency is 4.98 µM (active).
For the compound `CCOc1cc(/C=C2\CCC/C(=C\c3cc(Cl)c(O)c(OCC)c3)C2=O)cc(Cl)c1O`, the Potency is 17.7 µM (active).
On the same count and under the same terms, as for `CSc1nsc(/C=C/Nc2ccc(F)cc2)c1C#N`, the figure is 16.4 µM (active).
Same read-out and setting: as for `CN(C)c1ccc(/C=C(\C#N)c2nc3ccccc3c(=O)[nH]2)cc1`, the figure is 0.411 µM (active); as for `CCCCn1c(N)c(N(CC(C)C)C(=O)Cc2ccc(S(=O)(=O)N3CCOCC3)s2)c(=O)[nH]c1=O`, 18.4 µM (active).
As to `CC(=O)c1sc2nc(-c3cccs3)cc(C(F)(F)F)c2c1N`, the Potency is 13 µM (active).
The same measure, in the same setting: the value for `Cc1ccc(C2NC(=O)c3ccccc3N2)s1` (configuration not stated) was 12.5 µM (active).
Same read-out and setting: the value for `CCOC(=O)CCSc1nc(C)cc(C(F)(F)F)c1C#N` was 12.5 µM (active); that for `CCOC(=O)N1CCN(c2c(NCc3ccc(F)cc3)c(=O)c2=O)CC1` was 14 µM (active).
As to `COc1ccc(/C=N/NC(=O)c2[nH]nc3c2CCc2ccccc2-3)cc1OC`, the Potency was 3.96 µM (active).
On the same count and under the same terms, as for `COc1ccccc1/C=N/NC(=O)c1cc2c(OC)c(OC)ccc2[nH]1`, the figure is 5.59 µM (active).
On to `CN(C)c1ccc(Nc2nc3ccccc3n3nnnc23)cc1`, for which the max response is -13.6%.
Consider `c1ccc2c(CCc3c[nH]c4ccccc34)ccnc2c1`, for which the Potency was 16.4 µM (active).
Still for that read-out and setting: as for `COc1ccc(NS(=O)(=O)c2cc(NC(=O)c3ccc(=O)[nH]c3)ccc2N2CCCC2)cc1`, the figure is 5.59 µM (active); as for `COc1ccc(N=Cc2c(O)c3ccccc3n2C(C)=O)cc1`, 14.6 µM (active).
With `COc1ccc(N/C=C2\C(=O)CCc3c2oc2cc(Cl)c(O)c(Cl)c32)cc1`, the max response was -5.39%.
On to `Cc1ccc(S(=O)c2ccc([N+](=O)[O-])c3nonc23)cc1` (configuration not stated), for which the max response is 28.3%.
Turning to `Fc1ccc(-c2cnn3c(-c4cccs4)ccnc23)cc1`, the Potency was 5.59 µM (active).
The same measure, in the same setting: as for `CC[n+]1cc(C)ccc1/C=C/c1ccc(N(C)C)cc1`, the figure is 17.7 µM (active); as for `CCc1ccc(/C=N/NC(=O)c2cc(-c3ccncc3)nc3ccccc23)s1`, 3.53 µM (active).
As for `O=C(N/N=C/C=C/c1ccco1)c1ccncc1`, the max response is 0.191%.
In the case of `COc1ccc(C2=NOC(C(=O)NCc3ccc(F)cc3)C2)cc1` (configuration not stated), the max response was -20.8%.
`Cc1cccc(CSc2cccc3cccnc23)c1`: the max response was -11.2%.
With `COc1ccc2c(c1)/C(=C\c1cccc(/C=C3/C(=O)Nc4ccc(OC)cc43)n1)C(=O)N2`, the max response was -72.2%.
As for `O=C(CN1c2cccc3cccc(c23)S1(=O)=O)Nc1ccc(S(=O)(=O)N2CCOCC2)cc1`, the max response was -29.7%.
Same read-out and setting: as for `CCCCCCn1c(=O)[nH]c2nc3cc(N)ccc3nc2c1=O`, the figure is 36.1%.
As to `Nc1c(C(=O)Nc2ccc(S(=O)(=O)N3CCCC3)cc2)sc2nc3ccc(OC(F)(F)F)cc3cc12`, the Potency was 18.4 µM (active).
The same measure, in the same setting: as for `CCn1c(=O)c2cc(C(=O)NCCCOC)sc2c2ccccc21`, the figure is 7.04 µM (active); as for `CN(C)c1ccc(/C=N/NC(=O)c2cc(-c3ccc4c(c3)OCO4)n[nH]2)cc1`, 12.5 µM (active).
The same measure, in the same setting: as for `CN1C(=O)/C(=C\c2ccc(N(C)C)cc2)OC1=S`, the figure is 2.8 µM (active); as for `COc1ccccc1N1CCN(c2ncnc3c2oc2ccccc23)CC1`, 3.14 µM (active); as for `COc1ccccc1-c1c(C#N)c(N)nc2c1CCc1ccccc1-2`, 6.27 µM (active).
On the same count and under the same terms, the value for `O=C(Cn1ncc(Cl)c(Cl)c1=O)NC(=O)NC1CCCCC1` was 14 µM (active).
As for `O=C1CC(c2ccccc2F)c2cc3c(cc2N1)CCC3` (configuration not stated), the Potency is 2.8 µM (active).
Still for that read-out and setting: the value for `Cc1cc(C)c(NC(=O)Cn2c(=O)n(Cc3ccc(C(=O)NCc4ccco4)cc3)c(=O)c3sccc32)c(C)c1` was 18.4 µM (active).

(Values after PubChem BioAssay AID651813 (National Center for Advancing Translational Sciences (NCATS), 2012).)
